Screening data deposited in PubChem BioAssay by Paczesny and Yang Labs, IUPUI and University of Michigan.
This is one part of a sample in which hits are shown more often than they occur.
ST2 IL33 inh = IL1RL1 inhibition | Q01638 | inhibition, % for hits at 17 µM | 78,000 tested, 2.3% active | AlphaLISA ST2-Fc/biotin-IL-33 interaction, 1 h; in the data active = inhibition above about 30%
Target sequence (Q01638 whole entry, looked up): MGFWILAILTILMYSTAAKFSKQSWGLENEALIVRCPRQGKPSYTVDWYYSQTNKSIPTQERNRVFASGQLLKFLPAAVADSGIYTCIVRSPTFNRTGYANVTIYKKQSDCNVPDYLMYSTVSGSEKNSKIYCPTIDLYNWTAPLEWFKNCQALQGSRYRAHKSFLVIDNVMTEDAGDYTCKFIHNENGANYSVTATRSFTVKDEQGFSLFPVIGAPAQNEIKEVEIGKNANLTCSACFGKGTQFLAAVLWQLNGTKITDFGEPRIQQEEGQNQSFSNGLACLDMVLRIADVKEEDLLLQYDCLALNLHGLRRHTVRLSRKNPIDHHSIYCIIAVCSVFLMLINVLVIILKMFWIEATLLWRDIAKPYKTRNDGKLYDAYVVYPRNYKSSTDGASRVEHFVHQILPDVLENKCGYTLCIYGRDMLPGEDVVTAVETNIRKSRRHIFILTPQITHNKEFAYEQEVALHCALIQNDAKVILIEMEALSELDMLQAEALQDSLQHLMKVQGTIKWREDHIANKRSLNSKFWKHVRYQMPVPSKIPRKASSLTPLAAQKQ
* = called active by the depositor; i = inactive.

SMILES | ST2 IL33 inh
CCOC(=O)c1nn(CC2CC2)c2c1CN(Cc1cn(C)nc1C)CC2 | i
O=C(Nc1ccc(Cl)cc1Cl)c1ccccc1Cl | i
COc1ccc2nc(CCn3cnnc3)[nH]c2c1 | i
CC(C)O[C@H]1CN(C(=O)c2cc(Cn3ccc4ccccc43)[nH]n2)C[C@@H]1O | i
OCCc1ccccc1-n1ccnc1-c1ccc(-c2ccn[nH]2)o1 | i
CC(=O)NCCc1c(C(=O)O)[nH]c2ccc(C(C)=O)cc12 | i
COc1ccc(OC)c(-c2cc(C(=O)Nc3sc4c(c3C#N)CCC4)no2)c1 | i
CC(C)c1ccc(S(=O)(=O)N=C2C=CC(=O)c3ccccc32)cc1 | 45.0%*
COc1ccc(/C=C(\C#N)[N+](=O)[O-])cc1 | i
CCCC(O)=C1C(=O)CC(C)(C)CC1=NC(CC)CO (stereo unspecified) | i
COc1ccc(C(Nc2ccccn2)c2ccc3ccc(C)nc3c2O)cc1C (stereo unspecified) | 31.0%*
CCn1c2ccccc2c2cc(/C=C/[N+](=O)[O-])ccc21 | 38.0%*
O=C(CS(=O)(=O)c1cccc2nsnc12)Nc1ccc(F)cc1Cl | i
O=c1c(NS(=O)(=O)c2cccc(F)c2)ccc2n1C[C@H]1C[C@@H]2CN(S(=O)(=O)c2cccs2)C1 | 44.0%*
O=S(=O)(NCc1ccccc1)NC[C@H]1CCc2ccccc2O1 | i
NCC(=O)Nc1ccc(-c2cc3ccccc3o2)cc1F | i
COc1ccc(Nc2nc3ccc(F)cc3s2)cc1 | i
Cc1ccc(S(=O)(=O)C2(C(=O)N3CCCCC3)CC2)cc1 | i
COC(=O)c1c(S(=O)(=O)N2CCCCCCC2)sc2c1CCN(C(=O)CSC)C2 | i
Cc1ccc(N2C(=O)S/C(=C\c3ccc4c(c3)OCO4)C2=O)cc1 | i
O=C(NC1CCCCC1)c1ccc(Cl)cc1 | i
O=C(NCc1ccc2c(c1)OCO2)c1cccn2c(=O)c3cc4ccccc4cc3nc12 | i
O=c1[nH]c2ccc(S(=O)(=O)Nc3ccc(Cl)c(C(F)(F)F)c3)cc2[nH]c1=O | i
O=C(NC1CCCCC1)c1ccc2nc3ccc(Cl)cc3c(=O)n2c1 | i
Cc1ccc(-n2nc3c(c2NC(=O)c2ccc(C(C)(C)C)cc2)CS(=O)C3)cc1 (stereo unspecified) | i
SMILES | ST2 IL33 inh
COc1ccc(/C=C2\N=C(c3ccc(C)c([N+](=O)[O-])c3)OC2=O)cc1 | i
COc1cccc(CNS(=O)(=O)c2c(C)n[nH]c2C)c1 | i
COc1ncc(C(=O)N2CCCC(COc3cccc(F)c3)C2)cn1 (stereo unspecified) | i
COc1cc(/C=C/CO)ccc1O[C@@H]1O[C@H](CO)[C@@H](O)[C@H](O)[C@H]1O | i
Cn1c(=O)c2c(nc(NCc3cccnc3)n2Cc2cccc3ccccc23)n(C)c1=O | 30.0%*
O=C1C(Nc2ccc(O)cc2)=CC(=NS(=O)(=O)c2cccs2)c2ccccc21 | 88.0%*
O=c1n(Cc2cccc(F)c2F)nc(C2CCNCC2)n1Cc1ccccc1 | i
O=C(CSc1nc2c([nH]c3ccccc32)c(=O)n1-c1ccc(Cl)cc1)Nc1nccs1 | 31.0%*
Fc1ccc(CNc2nc(-c3cccs3)cc(C(F)(F)F)n2)cc1 | i
Cc1nc2c(C(=O)N3CCc4ccccc4C3)c[nH]n2c(=O)c1Cc1ccc(F)cc1Cl | i
COc1cc(C2C3=C(CCCC3=O)NC3=C2C(=O)c2ccccc23)ccc1O (stereo unspecified) | i
COc1ccc(Nc2ccccc2)c(C)c1 | 37.0%*
CCCC(=O)Nc1cccc(Oc2nc(C)c(Cl)c(C)c2C#N)c1 | i
O=C1C(=O)N(Cc2ccc(F)cc2)c2ccccc21 | i
CCC(C)NC(=O)C1(O)c2cc(Br)ccc2NC(=O)N1c1ccc(C)c(C)c1 (stereo unspecified) | i
O=C(Nc1ccc(N2CCOCC2)cc1)c1ccccc1 | i
O=[N+]([O-])c1cc2c(cc1C=Nc1ccc(Cl)c(C(F)(F)F)c1)OCO2 | i
COc1ccc(C2(C(=O)N3CCCC(O)(CO)C3)CC2)cc1 (stereo unspecified) | i
CCNC(=O)c1cn(CCc2ccccc2)cc(C(=O)N2CCC(c3ccccc3)CC2)c1=O | i
N#Cc1cccc(CN2CC[C@H](c3nnc(-c4ccccc4)o3)C2)c1 | i
O=C(O)c1ccc(N2CCCC2)c([N+](=O)[O-])c1 | i
O=[N+]([O-])c1ccc2nc(CSc3nc4ccccc4o3)[nH]c2c1 | i
Cc1nonc1OCC(C)(COc1nonc1C)Nc1ccc([N+](=O)[O-])cc1[N+](=O)[O-] | 40.0%*
CC1(C)CC(=O)C2=C(C1)Nc1[nH]c(=O)[nH]c(=O)c1C2c1ccccc1 (stereo unspecified) | i
Cc1cccc(OCC(=O)Nc2c(C)cccc2C)c1 | i
SMILES | ST2 IL33 inh
COc1ccc(N2C(=O)C(O)=CC2(OC)c2ccccc2)cc1 (stereo unspecified) | 45.0%*
CC(=O)N1N=C(c2cccs2)CC1c1cn(-c2ccccc2)nc1-c1ccccc1 (stereo unspecified) | i
COc1cc([N+](=O)[O-])ccc1NC(=O)c1cc(I)ccc1Cl | i
CN(CC1CCN(CCc2ccc(F)cc2)CC1)C(=O)CC1CCC(=O)N1 (stereo unspecified) | i
COc1ccc(Nc2cc(C)nc(Nc3ccc(NC(=O)CCC4CCCCC4)cc3)n2)cc1 | 40.0%*
CC(C(=O)c1ccccc1)C(=O)c1ccccc1 | i
Cc1nn(C)c(Cl)c1S(=O)(=O)N1CCC2(CCNCC2)C1 | i
Cc1ccccc1-c1nc2cc(NC(=O)c3ccc4c(c3)OCCO4)ccc2o1 | i
COCCNC(=O)CSc1nc2sc3c(c2c(=O)n1-c1ccccc1)CCCC3 | i
Clc1ccc(-c2nnc([C@H]3CCN(Cc4cccnc4)C3)o2)cc1 | i
Cc1ccc(NS(=O)(=O)c2ccc3[nH]c(=O)c(=O)[nH]c3c2)cc1Cl | i
COc1ccc(-c2csc(=Nc3ccccc3)n2CCO)cc1 | 38.0%*
Fc1cccc(C2CCCCN2Cc2nc(-c3ccccc3)no2)c1 (stereo unspecified) | i
CCCc1cc(-c2cc(NC3CCNCC3)nc3[nH]ccc23)nc(C)n1 | 38.0%*
O=C(O)[C@H]1C[C@@H](O)CCN1C(=O)CCc1cccnc1 | i
CN(C)c1ccc(C(=O)Nc2nc3ccc(Cl)cc3s2)cc1 | i
COC(=O)c1sccc1S(=O)(=O)N1CCc2c(ncnc2N(C)C)C1 | i
CSCC(=O)Nc1nc2c(s1)C[C@]1(C)CC[C@@H]3[C@H](OC(=O)[C@H]3C)[C@H]1[C@@H]2C | i
Cc1cccc(NC(c2cccc(Cl)c2)c2ccc3cccnc3c2O)n1 (stereo unspecified) | 34.0%*
